Test results published in the supplement of paper PMC13380429.

Test system: Vero E6 infected with SARS-CoV-2
Assay: inhibition of SARS-CoV-2 cytopathic effect; higher = more antiviral protection, active = above 15
Conditions: 48 h

Measured: inhibition of SARS-CoV-2 cytopathic effect

COc1ccccc1OC(=O)c1ccccc1OC(C)=O [guacetisal]
inactive: 1 nM -0.24% | 8.33 nM -1.18% | 100 nM 1.85% | 833.33 nM 4.31% | 10000 nM -0.68%

CCOC(=O)Nc1cc2c(c(N)n1)N=C(c1ccccc1)[C@H](C)N2 [mivobulin]
inactive: 1 nM 3.19% | 8.33 nM 0.16% | 100 nM 1.34% | 833.33 nM 1.06% | 10000 nM -0.59%

O=C(O)CC1CC(c2ccccc2)=NO1 (stereo not given)
inactive: 1 nM -0.73% | 8.33 nM 0.07% | 100 nM -0.78% | 833.33 nM 2.86% | 10000 nM 0.36%

C=CCNc1nc(NCC=C)nc(N2CCN(C(c3ccc(F)cc3)c3ccc(F)cc3)CC2)n1 [almitrine]
inactive: 1 nM -6.44% | 8.33 nM -3.95% | 100 nM -7.43% | 833.33 nM -4.59% | 10000 nM -8.59%

O=C1C(CC[S+]([O-])c2ccccc2)C(=O)N(c2ccccc2)N1c1ccccc1 (stereo not given) [sulfinpyrazone]
inactive: 1 nM 1.22% | 8.33 nM 1.51% | 100 nM -0.06% | 833.33 nM 0.46% | 10000 nM 0.32%

Nc1c2c(nc3c1CCC3)CCCC2 [ipidacrine]
inactive: 1 nM 1.46% | 8.33 nM 1.94% | 100 nM 1.19% | 833.33 nM 0.32% | 10000 nM 3.14%

CN(C)c1nc(N)c(C(=O)Nc2cccnc2)nc1Cl
inactive: 1 nM 1.28% | 8.33 nM 4.72% | 100 nM -0.62% | 833.33 nM 4.15% | 10000 nM 0.82%

CCC(C)CCCC(=O)N[C@@H](CCN)C(=O)N[C@H](C(=O)N[C@@H](CCN)C(=O)N[C@H]1CCNC(=O)[C@H]([C@@H](C)O)NC(=O)[C@H](CCN)NC(=O)[C@H](CCN)NC(=O)[C@H](CC(C)C)NC(=O)[C@@H](CC(C)C)NC(=O)[C@H](CCN)NC1=O)[C@@H](C)O (stereo not given in full) [colistin]
inactive: 1 nM 0.955% | 8.33 nM -0.06% | 100 nM 3.56% | 833.33 nM 0.76% | 10000 nM -2.41%

CCCN(CCc1cccs1)[C@H]1CCc2c(O)cccc2C1 [rotigotine]
inactive: 1 nM 0.32% | 8.33 nM -0.89% | 100 nM 1.13% | 833.33 nM -1.26% | 10000 nM -6.53%

CCCCCCCCCCCCCCCC(=O)OC(CC(=O)[O-])C[N+](C)(C)C (stereo not given) [palmitoylcarnitine]
inactive: 1 nM 0.08% | 8.33 nM 0.65% | 100 nM 0.35% | 833.33 nM -1.19% | 10000 nM -9.18%

NC(=O)CN1CC(c2ccccc2)CC1=O (stereo not given) [phenylpiracetam]
inactive: 1 nM 1.63% | 8.33 nM -10.6% | 100 nM 2.27% | 833.33 nM 1.14% | 10000 nM -0.44%

NC1=NC(=O)N([C@H]2C[C@H](O)[C@@H](CO)O2)CN1
inactive: 1 nM -1.14% | 8.33 nM -2.12% | 100 nM 0.08% | 833.33 nM 0.71% | 10000 nM -0.27%

CCCN(CCC)C(=O)C1=Cc2ccc(-c3ccc(C(=O)N4CCCC4)cc3)cc2N=C(N)C1 [motolimod]
inactive: 1 nM 0.77% | 8.33 nM 0.05% | 100 nM 1.88% | 833.33 nM 1.37% | 10000 nM -1.01%

Cn1cc(-c2ccc3ncc(Cc4ccc5ncccc5c4)n3n2)cn1
inactive: 1 nM -4.59% | 8.33 nM -2.71% | 100 nM -1.81% | 833.33 nM 2.47% | 10000 nM 3.49%

COc1ccc(C(CN(C)C)C2(O)CCCCC2)cc1 (stereo not given) [venlafaxine]
inactive: 1 nM 0.56% | 8.33 nM 0.96% | 100 nM 1.86% | 833.33 nM -0.35% | 10000 nM -0.29%

CCCCCCCCc1ccc(-c2ccc(C(=O)O)cc2)cc1
inactive: 1 nM -0.05% | 8.33 nM 1.54% | 100 nM 1.52% | 833.33 nM 3.77% | 10000 nM 1.83%

CC(C)(C)c1ccc(C(=O)CCCN2CCC(OC(c3ccccc3)c3ccccc3)CC2)cc1 [ebastine]
inactive: 1 nM 0.86% | 8.33 nM 1.48% | 100 nM 0.7% | 833.33 nM -2.23% | 10000 nM -4.94%

O=C1CC[C@@](c2ccccc2)(C2CCN(Cc3ccc(I)cc3)CC2)C(=O)N1 [iododexetimide]
inactive: 1 nM 1.14% | 8.33 nM -0.02% | 100 nM -0.5% | 833.33 nM -1.35% | 10000 nM -6.84%
